Reference: PubChem BioAssay AID1159580 (chemical genetic matrix, 2015)
Out of some 5,500 compounds screened, about 2,000 (36%) were called active. About 18% were inconclusive and are not listed. No stated cut-off is given here; in the data, active means normalized growth mostly below about 0.91 (no sharp cut-off); inconclusive means no clear call, values can overlap the other calls; inactive means mostly above about 0.92. The list shows a part of the results.

Experiment: chemical genetic growth profiling, strain panel (AID 1159580);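 further: tested at 20 µM; growth read once vehicle control cultures reached saturation at 30 °C; 1 = growth at the plate median or of vehicle wells; lower values mean less growth of the strain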
Settings: growth OD

Measured: normalized growth

CO[C@@H]1[C@@H](OC(N)=O)[C@@H](O)[C@H](Oc2ccc3c(O)c(NC(=O)c4ccc(O)c(CC=C(C)C)c4)c(=O)oc3c2C)OC1(C)C
inactive: S. cerevisiae deletion strains, locus YJR043C, strain POL32, active compounds read low 1 | S. cerevisiae deletion strains, locus YJR066W, strain TOR1, active compounds read low 0.896 | S. cerevisiae deletion strains, locus YJR075W, strain HOC1, active compounds read low 1.02 | S. cerevisiae deletion strains, locus YKL009W, strain mrt4, active compounds read low 0.96 | S. cerevisiae deletion strains, locus YKL085W, strain MDH1 (second series), active compounds read low 0.949 | S. cerevisiae deletion strains, locus YKL085W, strain MDH1, active compounds read low 0.949 | S. cerevisiae deletion strains, locus YKL160W, strain elf1, active compounds read low 1.03 | S. cerevisiae deletion strains, locus YKL190W, strain CNB1, active compounds read low 0.993 | S. cerevisiae deletion strains, locus YKR001C, strain vps1, active compounds read low 0.99 | S. cerevisiae deletion strains, locus YKR026C, strain gcn3, active compounds read low 1.04 | S. cerevisiae deletion strains, locus YKR091W, strain srl3, active compounds read low 1.03 | S. cerevisiae deletion strains, locus YLL001W, strain dnm1, active compounds read low 1.04 | S. cerevisiae deletion strains, locus YLL026W, active compounds read low 1.04 | S. cerevisiae deletion strains, locus YLL041C, strain sdh2, active compounds read low 1.02 | S. cerevisiae deletion strains, locus YLR027C, strain aat2, active compounds read low 1.03 | S. cerevisiae deletion strains, locus YLR039C, strain RIC1, active compounds read low 0.962 | S. cerevisiae deletion strains, locus YLR058C, strain SHM2, active compounds read low 1.01 | S. cerevisiae deletion strains, locus YLR102C, strain apc9, active compounds read low 0.993 | S. cerevisiae deletion strains, locus YLR221C, strain rsa3, active compounds read low 1.02 | S. cerevisiae deletion strains, locus YLR258W, strain gsy2, active compounds read low 1.03 | S. cerevisiae deletion strains, locus YLR262C, strain YPT6 (second series), active compounds read low 1.02 | S. cerevisiae deletion strains, locus YLR262C, strain YPT6, active compounds read low 0.968 | S. cerevisiae deletion strains, locus YLR268W, strain sec22, active compounds read low 0.955 | S. cerevisiae deletion strains, locus YLR320W, strain mms22, active compounds read low 1.04 | S. cerevisiae deletion strains, locus YLR330W, strain CHS5, active compounds read low 1.03 | S. cerevisiae deletion strains, locus YLR342W, strain FKS1 (second series), active compounds read low 1.04 | S. cerevisiae deletion strains, locus YLR342W, strain FKS1, active compounds read low 1.03 | S. cerevisiae deletion strains, locus YLR357W, strain rsc2, active compounds read low 1.05 | S. cerevisiae deletion strains, locus YLR370C, strain arc18, active compounds read low 1.03 | S. cerevisiae deletion strains, locus YLR371W, strain rom2, active compounds read low 0.979 | S. cerevisiae deletion strains, locus YLR384C, strain iki3, active compounds read low 1.04 | S. cerevisiae deletion strains, locus YLR418C, strain cdc73, active compounds read low 1 | S. cerevisiae deletion strains, locus YML016C, strain PPZ1, active compounds read low 1.02 | S. cerevisiae deletion strains, locus YML032C, strain rad52, active compounds read low 0.99 | S. cerevisiae deletion strains, locus YML120C, strain ndi1, active compounds read low 1.02 | S. cerevisiae deletion strains, locus YML124C, strain tub3, active compounds read low 1 | S. cerevisiae deletion strains, locus YMR058W, strain fet3, active compounds read low 1.03 | S. cerevisiae deletion strains, locus YMR078C, strain ctf18, active compounds read low 0.997 | S. cerevisiae deletion strains, locus YMR125W, strain sto1, active compounds read low 1.02 | S. cerevisiae deletion strains, locus YMR129W, active compounds read low 1.03 | S. cerevisiae deletion strains, locus YMR205C, strain PFK2, active compounds read low 1.05 | S. cerevisiae deletion strains, locus YMR223W, strain ubp8, active compounds read low 1.03 | S. cerevisiae deletion strains, locus YMR231W, strain pep5, active compounds read low 1.03 | S. cerevisiae deletion strains, locus YMR307W, strain GAS1, active compounds read low 1.02 | S. cerevisiae deletion strains, locus YNL067W, strain RPL9B, active compounds read low 0.989 | S. cerevisiae deletion strains, locus YNL071W, strain lat1, active compounds read low 1.04 | S. cerevisiae deletion strains, locus YNL128W, strain TEP1, active compounds read low 0.945 | S. cerevisiae deletion strains, locus YNL183C, strain NPR1, active compounds read low 0.847 | S. cerevisiae deletion strains, locus YNL209W, strain ssb2, active compounds read low 1.04 | S. cerevisiae deletion strains, locus YNL233W, strain BNI4, active compounds read low 1.02 | S. cerevisiae deletion strains, locus YNL248C, strain rpa49, active compounds read low 1.02 | S. cerevisiae deletion strains, locus YNL250W, strain rad50, active compounds read low 0.956 | S. cerevisiae deletion strains, locus YNL271C, strain bni1, active compounds read low 0.986 | S. cerevisiae deletion strains, locus YNL298W, strain CLA4, active compounds read low 0.997 | S. cerevisiae deletion strains, locus YNL307C, strain MCK1, active compounds read low 0.991 | S. cerevisiae deletion strains, locus YNL322C, strain KRE1 (second series), active compounds read low 1.01 | S. cerevisiae deletion strains, locus YNR049C, strain mso1, active compounds read low 1.04 | S. cerevisiae deletion strains, locus YNR052C, strain pop2, active compounds read low 0.978 | S. cerevisiae deletion strains, locus YOL006C, strain TOP1, active compounds read low 0.965 | S. cerevisiae deletion strains, locus YOL012C, strain htz1 1 | S. cerevisiae deletion strains, locus YOL147C, strain pex11, active compounds read low 1.01 | S. cerevisiae deletion strains, locus YOR001W, strain rrp6, active compounds read low 0.979 | S. cerevisiae deletion strains, locus YOR061W, strain CKA2, active compounds read low 1.01 | S. cerevisiae deletion strains, locus YOR069W, strain VPS5, active compounds read low 1.01 | S. cerevisiae deletion strains, locus YOR070C, strain gyp1, active compounds read low 1.03 | S. cerevisiae deletion strains, locus YOR080W, strain dia2, active compounds read low 1.04 | S. cerevisiae deletion strains, locus YOR083W, strain WHI5, active compounds read low 1.03 | S. cerevisiae deletion strains, locus YOR106W, strain vam3, active compounds read low 1.02 | S. cerevisiae deletion strains, locus YOR136W, strain idh2, active compounds read low 1 | S. cerevisiae deletion strains, locus YOR144C, strain elg1, active compounds read low 1 | S. cerevisiae deletion strains, locus YOR184W, strain ser1, active compounds read low 0.987 | S. cerevisiae deletion strains, locus YOR231W, strain MKK1, active compounds read low 0.882 | S. cerevisiae deletion strains, locus YOR265W, strain rbl2, active compounds read low 1.02 | S. cerevisiae deletion strains, locus YOR270C, strain vph1, active compounds read low 0.927 | S. cerevisiae deletion strains, locus YOR290C, strain snf2, active compounds read low 1.05 | S. cerevisiae deletion strains, locus YOR316C, strain cot1, active compounds read low 0.987 | S. cerevisiae deletion strains, locus YPL051W, strain arl3, active compounds read low 1.05 | S. cerevisiae deletion strains, locus YPL055C, strain LGE1, active compounds read low 0.991 | S. cerevisiae deletion strains, locus YPL078C, strain atp4, active compounds read low 1.02 | S. cerevisiae deletion strains, locus YPL106C, strain sse1, active compounds read low 1.05 | S. cerevisiae deletion strains, locus YPL240C, strain hsp82, active compounds read low 1.02 | S. cerevisiae deletion strains, locus YPL256C, strain CLN2, active compounds read low 0.861 | S. cerevisiae deletion strains, locus YPR119W, strain clb2, active compounds read low 1.01 | S. cerevisiae deletion strains, locus YPR141C, strain kar3, active compounds read low 0.962 | S. cerevisiae deletion strains, locus YPR163C, strain tif3, active compounds read low 0.996 | S. cerevisiae deletion strains, locus YPR167C, strain met16, active compounds read low 0.999 | S. cerevisiae deletion strains, strain wtn01, active compounds read low 0.984 | S. cerevisiae strains, strain wild type, active compounds read low 1.02
active: S. cerevisiae deletion strains, locus YKL068W, active compounds read low 0.925 | S. cerevisiae deletion strains, locus YLR113W, strain HOG1, active compounds read low 0.793
